We go through 15 compounds from PubChem BioAssay.

SMILES strings stand for the structures. A number with no mark means an inactive call. Calls of active or inactive are those of the source.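 How the source made its calls: active means inhibition above the hit cutoff set in the earlier primary screen (cut at about 27% in these data); inactive means the rest.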

Protein phosphatase methylesterase 1 (Homo sapiens), sequence (Q9Y570 whole entry, looked up): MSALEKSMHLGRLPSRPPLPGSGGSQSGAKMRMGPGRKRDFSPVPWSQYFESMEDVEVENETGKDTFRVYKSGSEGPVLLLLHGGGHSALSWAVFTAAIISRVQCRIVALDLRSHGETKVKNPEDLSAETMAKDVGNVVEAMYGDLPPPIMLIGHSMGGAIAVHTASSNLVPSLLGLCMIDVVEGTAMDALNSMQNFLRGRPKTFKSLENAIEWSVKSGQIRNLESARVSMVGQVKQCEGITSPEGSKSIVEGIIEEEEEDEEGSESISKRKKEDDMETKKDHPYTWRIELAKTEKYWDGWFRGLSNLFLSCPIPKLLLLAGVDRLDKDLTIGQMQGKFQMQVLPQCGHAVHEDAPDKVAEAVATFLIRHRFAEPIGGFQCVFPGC

The test has as its target Protein phosphatase methylesterase 1 (Homo sapiens) (UniProt Q9Y570). Nature of the test: PME-1 inhibitor activity retest, confirmation, biochemical, fluorescence polarization, FP-Rh probe, triplicate (AID 2171).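 Further: 0% = enzyme with DMSO and 100% = wells lacking PME-1.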 The note with it: recombinant PME-1, FP-Rh probe fluorescence polarization; at 5.9 µM; hits give high values.
Consider `O=C(OCCN(C1=NS(=O)(=O)c2ccccc21)c1ccc(Cl)cc1)c1ccco1`, for which the inhibition was 20.6%.

Consider `c1ccc2c(c1)OCCc1c-2[nH]c2ccccc12`, for which the inhibition is 21.9%.

As to `CCN(CC)c1ccc(S(=O)(=O)N2CCOCC2)cc1NC(=O)CN1CCN(Cc2ccccc2)CC1`, the inhibition is 72.3% (active).

As to `COc1cc(/C=C2/C(=O)c3cccc([N+](=O)[O-])c3C2=O)c(Br)cc1O`, the inhibition is 16.7%.

As for `COC(=O)N1C(=O)[C@](c2ccccc2)(C(C)C)N1C(=O)OC`, the inhibition is 23.3%.

As to `Cc1ccc(S(=O)(=O)N2CCN(C(=O)Cn3cnc4c3c(=O)n(C)c(=O)n4C)CC2)cc1C`, the inhibition was 20.7%.

With `COc1cc2c(cc1OC)CN(C(=O)c1ccc3[nH]c(C)c(C)c3c1)CC2`, the inhibition is 38.8% (active).

As to `CN(c1ccccc1)S(=O)(=O)c1ccc(NC(=O)c2ccc(-c3ccccc3)cc2)cc1`, the inhibition is 59.7% (active).

In the case of `N#CC1=C(N)C(C#N)(C#N)C(c2cccnc2)C2CC(c3ccccc3)CC=C12` (stereo not given), the inhibition is 83.5% (active).

In the case of `Nc1[nH]n(-c2ccccc2)c(=O)c1N=Nc1ccc2c(c1)OCCO2`, the inhibition was 34.5% (active).

In the case of `COC(=O)c1ccccc1C(=O)c1ccc2c(c1)NC(=O)CO2`, the inhibition was 7.04%.

Turning to `CCc1nnc(NC(=O)CSc2nc(C)c3c(c2C#N)CCCC3)s1`, the inhibition was 13.9%.

Turning to `COc1ccc(N=C2NC(=O)S/C2=C\c2ccc(N(C)C)cc2)cc1`, the inhibition is 37.2% (active).

Consider `Cn1c2ccccc2c2cc(/C=N/NC(=O)c3ccc(N)cc3)ccc21`, for which the inhibition is 19.7%.

Take `Cc1[nH]c2ccccc2c1/C=N/NC(=O)c1cc(-c2ccncc2)nc2ccccc12`: the inhibition was 23%.

The inhibition is the relative decrease from the control value, in per cent.
